Data on 40 compounds can be found in PubChem BioAssay (NCI).

About 83,000 compounds went through this panel and 20% of them were active in at least one assay; those are over-represented in the sample as a whole.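 In brief: 96-well plates, 48 h treatment, single concentration, percent growth endpoint.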 The source made the active and inactive calls. How the source made its calls: active means growth percent below 10; inactive means the rest.

The first assay concerns OVCAR-3 ovarian. The assay is described as follows: NCI-60 one-dose screen, 48 h (100 = growth as untreated, 0 = no growth, -100 = all killed). The settings on record: 10 µM unless noted.
`NS(=O)(=O)N(c1cc(C(F)(F)F)cc(C(F)(F)F)c1)C1CCN(Cc2ccc(C(F)(F)F)cc2)CC1`: the growth was 15% (inactive).

As to `Nc1ccc2c(c1Br)Cc1ccccc1-2`, the growth was 99.1% (inactive). The same measure, in the same setting: then `CC1C(C)N(C(=O)CCl)c2ccccc2N1C(=O)CCl` (stereo not drawn), with -91.1% (active); and `Nc1ccccc1-c1ccn[nH]1`, with 91.6% (inactive). As to `O=C1OC2(c3ccccc31)c1ccccc1-c1ccccc12`, the growth is 93.6% (inactive). In the case of `O=C(c1ccc(Cl)cc1)c1ccc(Cl)cc1`, the growth was 105% (inactive).

Consider `Nc1ccc2c(c1)C(=O)c1cc(Cl)c(Cl)cc1-2`, for which the growth was 110% (inactive). On the same count and under the same terms, then `COc1cc(/C(Cl)=C/C=C/C(=O)c2c(C)[n+]([O-])c3ccc(Cl)cc3[n+]2[O-])cc(OC)c1OC`, with 33.7% (inactive); and `CCSc1ncc(Br)c(Sc2nc(N)nc3nc[nH]c23)n1`, with 75.2% (inactive); and `O=C1/C(=C/c2ccccc2O)C(=S)SN1Cc1ccco1`, with 111% (inactive). Same read-out and setting: in the case of `N#CC1c2ccccc2C=CN1C(=O)N(c1ccccc1)c1ccccc1` (stereo not drawn) it was -34.3% (active); in that of `COc1ccc2[nH]c(=O)c(CNc3ccc(Nc4nccc(-c5ccc(Cl)cc5)n4)cc3)cc2c1`, 89.3% (inactive); in that of `Nc1ccc(N=Nc2ccccc2)cc1[N+](=O)[O-]`, 102% (inactive). Still for that read-out and setting: in the case of `OCCN1CCN(CCCN2c3ccccc3Sc3ccc(C(F)(F)F)cc32)CC1` it was 53.4% (inactive); in that of `COc1ccc(C2CC(c3ccc4c(c3)OCO4)=NN2C=O)cc1` (stereo not drawn), 128% (inactive); in that of `CC(=O)Nc1c(Cl)cc2c(c1Cl)Cc1cc([N+](=O)[O-])ccc1-2`, 72% (inactive).

In the case of `Cc1ncc(C(=O)Nc2ccc(CN3CCN(C)CC3)c(C(F)(F)F)c2)cc1C#Cc1cncc2ncccc12`, the growth is 83% (inactive). With `Cc1cccc2nnc(-c3ccccc3)n12`, the growth was 129% (inactive). The same measure, in the same setting: then `Cn1ccnc1C(=O)/C=C/c1ccc(C(=O)Nc2nc3ccccc3[nH]2)cc1`, with 7.54% (active); and `Cc1cc(-c2ccccc2)cc(C)n1`, with 127% (inactive).

On to `Cc1cn(C(C=O)OC(C=O)CO)c(=O)[nH]c1=O` (stereo not drawn), for which the growth is 109% (inactive). As to `COc1cc(-c2nc3nc4sc(C)c(C)c4c(=O)n3[nH]2)cc(OC)c1OC`, the growth was 93.1% (inactive). Regarding `Nc1ccc2c(c1)Cc1cc(Cl)c(Cl)cc1-2`, the growth is 7.25% (active).

With `CCN(CC)CCCCCCCNc1c2ccc(Cl)cc2nc2ccc(OC)cc12`, the growth was -39.6% (active).

As for `O=C(Nc1nc(-c2ccc(Cl)cc2)cs1)c1cc(-c2ccc(Br)cc2)nc2ccc(Cl)cc12`, the growth was 10% (inactive). Consider `Cc1ccc(C(NC(=O)c2ccccc2)c2ccc3cccnc3c2O)cc1` (stereo not drawn), for which the growth is 31.5% (inactive). On the same count and under the same terms, then `O=[N+]([O-])c1ccc(N=Nc2c(Cl)cc(O)cc2Cl)cc1`, with -25.3% (active); and `N#Cc1ncc(-c2ccc(C(F)(F)F)cc2)c(NC2CCCCCC2)n1`, with 1.17% (active); and `O=C(O)CNC(=O)C1(N2C(=O)c3ccccc3C2=O)CCCC1`, with 139% (inactive).

As to `O=[N+]([O-])c1ccc2[nH]cc(-c3c4ccccc4cc4[nH]c5ccc([N+](=O)[O-])cc5c34)c2c1`, the growth was -7.76% (active).

For `COCCCNS(=O)(=O)c1ncnc2nc[nH]c12`, the growth is 102% (inactive). Same read-out and setting: then `O=C1Nc2ccc(Cl)cc2/C1=C/c1cccs1`, with 87.8% (inactive); and `O=C(COc1ccc(/C=C2\Cc3ccccc3C2=O)cc1)c1ccc(Cl)cc1`, with 128% (inactive); and `N=C1c2nc3n(c2C(=O)c2nc4n(c21)CCCCC4)CCCCC3`, with 111% (inactive). Turning to `O=C1N=C(N2CCOCC2)S/C1=C\c1cn(-c2ccccc2)nc1-c1ccccc1`, the growth was 58% (inactive).

Regarding `CCOC(=O)c1sc(NC(=O)COc2cccc(/C=C3\Cc4ccc(Cl)cc4C3=O)c2)nc1C`, the growth is 120% (inactive). The same measure, in the same setting: then `C(=C1c2ccccc2-c2ccccc21)c1ccccn1`, with 53.1% (inactive); and `O=C(Nc1ccccc1S)c1ccccc1`, with 112% (inactive).

A further assay relates to HS 578T breast. The description is as above. The settings on record: 10 µM unless noted.
As for `O=c1ncc(-c2ccc(C(F)(F)F)cc2)c(NC2CCCCCC2)[nH]1`, the growth was 68.6% (inactive).

For the compound `NS(=O)(=O)N(c1cc(C(F)(F)F)cc(C(F)(F)F)c1)C1CCN(Cc2ccc(C(F)(F)F)cc2)CC1`, the growth was 25.2% (inactive). Turning to `Nc1ccc2c(c1Br)Cc1ccccc1-2`, the growth is 95.4% (inactive). Still for that read-out and setting: in the case of `CC1C(C)N(C(=O)CCl)c2ccccc2N1C(=O)CCl` (stereo not drawn) it was -28.3% (active); in that of `Nc1ccccc1-c1ccn[nH]1`, 100% (inactive). Still for that read-out and setting: in the case of `O=C1OC2(c3ccccc31)c1ccccc1-c1ccccc12` it was 83.4% (inactive); in that of `O=C(c1ccc(Cl)cc1)c1ccc(Cl)cc1`, 130% (inactive).

Consider `Nc1ccc2c(c1)C(=O)c1cc(Cl)c(Cl)cc1-2`, for which the growth is 105% (inactive). On the same count and under the same terms, then `CCSc1ncc(Br)c(Sc2nc(N)nc3nc[nH]c23)n1`, with 89.9% (inactive); and `N#CC1c2ccccc2C=CN1C(=O)N(c1ccccc1)c1ccccc1` (stereo not drawn), with 52.9% (inactive); and `COc1ccc2[nH]c(=O)c(CNc3ccc(Nc4nccc(-c5ccc(Cl)cc5)n4)cc3)cc2c1`, with 101% (inactive). With `Nc1ccc(N=Nc2ccccc2)cc1[N+](=O)[O-]`, the growth is 139% (inactive). Take `OCCN1CCN(CCCN2c3ccccc3Sc3ccc(C(F)(F)F)cc32)CC1`: the growth was 24.6% (inactive). The same measure, in the same setting: then `C1CCC(C(CC2CCCCN2)C2CCCCC2)CC1` (stereo not drawn), with 57% (inactive). Same read-out and setting: then `COc1ccc(C2CC(c3ccc4c(c3)OCO4)=NN2C=O)cc1` (stereo not drawn), with 115% (inactive); and `CC(=O)Nc1c(Cl)cc2c(c1Cl)Cc1cc([N+](=O)[O-])ccc1-2`, with 34.6% (inactive); and `Cc1ncc(C(=O)Nc2ccc(CN3CCN(C)CC3)c(C(F)(F)F)c2)cc1C#Cc1cncc2ncccc12`, with 47.9% (inactive). Same read-out and setting: in the case of `Cc1cccc2nnc(-c3ccccc3)n12` it was 146% (inactive); in that of `Cn1ccnc1C(=O)/C=C/c1ccc(C(=O)Nc2nc3ccccc3[nH]2)cc1`, 40.2% (inactive); in that of `Cc1cc(-c2ccccc2)cc(C)n1`, 111% (inactive). As for `Cc1cn(C(C=O)OC(C=O)CO)c(=O)[nH]c1=O` (stereo not drawn), the growth is 103% (inactive). The same measure, in the same setting: then `COc1cc(-c2nc3nc4sc(C)c(C)c4c(=O)n3[nH]2)cc(OC)c1OC`, with 87.7% (inactive). As for `Nc1ccc2c(c1)Cc1cc(Cl)c(Cl)cc1-2`, the growth was 67.9% (inactive). Same read-out and setting: in the case of `CCN(CC)CCCCCCCNc1c2ccc(Cl)cc2nc2ccc(OC)cc12` it was -42.7% (active); in that of `O=[N+]([O-])c1ccc(N=Nc2c(Cl)cc(O)cc2Cl)cc1`, -20% (active). Regarding `N#Cc1ncc(-c2ccc(C(F)(F)F)cc2)c(NC2CCCCCC2)n1`, the growth was 46.5% (inactive). `O=C(O)CNC(=O)C1(N2C(=O)c3ccccc3C2=O)CCCC1`: the growth is 128% (inactive). Same read-out and setting: then `O=[N+]([O-])c1ccc2[nH]cc(-c3c4ccccc4cc4[nH]c5ccc([N+](=O)[O-])cc5c34)c2c1`, with 30.4% (inactive); and `O=C1Nc2ccc(Cl)cc2/C1=C/c1cccs1`, with 96.2% (inactive); and `O=C(COc1ccc(/C=C2\Cc3ccccc3C2=O)cc1)c1ccc(Cl)cc1`, with 105% (inactive). Still for that read-out and setting: then `N=C1c2nc3n(c2C(=O)c2nc4n(c21)CCCCC4)CCCCC3`, with 112% (inactive); and `O=C1N=C(N2CCOCC2)S/C1=C\c1cn(-c2ccccc2)nc1-c1ccccc1`, with 57.4% (inactive); and `CCOC(=O)c1sc(NC(=O)COc2cccc(/C=C3\Cc4ccc(Cl)cc4C3=O)c2)nc1C`, with 110% (inactive).

Consider `C(=C1c2ccccc2-c2ccccc21)c1ccccn1`, for which the growth was 65.4% (inactive). Still for that read-out and setting: in the case of `O=C(Nc1ccccc1S)c1ccccc1` it was 103% (inactive).
